Data from PubChem BioAssay (Tox21).
Inconclusive results are not listed. Active and inactive are the calls of the source. Calls follow the shape of the dose curve; as a rule, active = well fitted inhibition curve with a large enough effect in the signal ratio in the repeat runs (not every such curve was filed as active); inconclusive = weak or mixed curves, or effect the other way; inactive = no such curve, though single readings can be large or run the other way; the % refers to the signal ratio.

molecular target: Bile acid receptor (Homo sapiens) (UniProt Q96RI1); test: qHTS assay to identify small molecule antagonists of the farnesoid-X-receptor (FXR) signaling pathway (AID 743217); details: HEK293T FXR-UAS-bla, beta-lactamase ratio, CDCA-stimulated, 16 h; series mostly up to 62.6 µM
Sequence (Q96RI1 whole entry, looked up): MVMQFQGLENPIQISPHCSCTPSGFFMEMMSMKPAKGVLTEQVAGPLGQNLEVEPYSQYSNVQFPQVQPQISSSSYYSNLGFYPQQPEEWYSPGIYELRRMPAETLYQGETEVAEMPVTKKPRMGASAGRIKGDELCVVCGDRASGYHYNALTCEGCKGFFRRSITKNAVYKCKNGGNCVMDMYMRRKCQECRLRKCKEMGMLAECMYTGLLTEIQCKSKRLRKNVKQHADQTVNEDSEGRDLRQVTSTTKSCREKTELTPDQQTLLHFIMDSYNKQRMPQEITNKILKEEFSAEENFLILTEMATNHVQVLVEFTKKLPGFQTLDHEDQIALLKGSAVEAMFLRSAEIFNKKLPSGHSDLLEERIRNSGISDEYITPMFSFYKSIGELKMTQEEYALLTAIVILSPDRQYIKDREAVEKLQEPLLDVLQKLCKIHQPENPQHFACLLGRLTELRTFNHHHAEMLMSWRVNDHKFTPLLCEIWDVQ
From the text: U.S. Tox21 Program National Center for Advancing Translational Sciences [NCATS] NIH Chemical Genomics Center [NCGC] U.S. Environmental Protection Agency [EPA] National Institutes of Environmental Health Sciences [NIEHS] National Toxicology Program [NTP] U.S. Food and Drug Administration [FDA] Tox21 Assay Overview: The farnesoid-X-receptor (FXR), a nuclear hormone receptor, is highly expressed in liver, intestine, kidney and adrenal cortex. Natural ligands of FXR are the bile acids (Cholic acid, Chenodeoxy cholic acid etc). FXR is an important regulator of diverse metabolic pathways, including the bile acid homeostasis, lipid and glucose metabolisms. FXR regulates the expression of target genes by binding either as a monomer or as a heterodimer with the retinoid X receptor (RXR). Numerous studies have reported that FXR exerts protective function during cholestasis, diabetes, liver regeneration, and cancer. To identify compounds that inhibit FXR signaling, GeneBLAzer FXR-UAS-bla HEK 293T cell line (Invitrogen, Carlsbad, CA) containing a beta-lactamase reporter gene under the control of a UAS response element was used to screen the Tox21 10K compound library.
Tox21 Assay Protocol Summary: FXR-bla cells were dispensed at 5000 cells/5uL/well in 1536-well black wall/clear bottom plates using a Multidrop Combi (Thermo Fisher Scientific, Waltham, MA) dispenser. After the assay plates were incubated at 37C and 5% CO2 for 5 h, 23 nL of compounds dissolved in DMSO, positive controls or DMSO only was transferred to the assay plate by a Pintool station (Kalypsys, San Diego, CA), followed by addition of 1 uL Chenodeoxycholic acid (50 uM, final concentration in the wells). The assay plates were incubated at 37C for 16 h. After 1 uL of LiveBLAzerTM B/G FRET substrate was added using a Bioraptr Flying Reagent Dispenser (FRD) workstation (Beckman Coulter, Indianapolis, IN), the plates were incubated at room temperature for 2 h, and fluorescence intensity was measured by an Envision plate reader (PerkinElmer, Shelton, CT).

| Compound | outcome |
| --- | --- |
| CCCCCOC(C)=O | inactive |
| OCCOCCN1CCN(C2=Nc3ccccc3Sc3ccccc32)CC1 | inactive |
| CC1=CC(=O)NS(=O)(=O)O1 | inactive |
| O=c1[nH]nnc2ccccc12 | inactive |
| CCCCCC1=CCCC1=O | inactive |
| Cc1ccc2oc(=O)ccc2c1 | inactive |
| CCCCCC/C(C=O)=C\c1ccccc1 | inactive |
| O=c1[nH]c(=O)n([C@H]2C[C@H](O)[C@@H](CO)O2)cc1Br | inactive |
| CCCCC(CC)COC(=O)CCCCC(=O)OCC(CC)CCCC (stereo not given) | inactive |
| c1ccc2c(c1)ccc1ccccc12 | inactive |
| CCCCN(CCCC)CCCC | inactive |
| Cc1cc(C)c(C)cc1C | inactive |
| OC[C@H]1O[C@@](CO)(O[C@H]2O[C@H](CO)[C@@H](O)[C@H](O)[C@H]2O)[C@@H](O)[C@@H]1O | inactive |
| CCCCCCCCCC | inactive |
| CC[C@H](C)C(=O)O[C@H]1C[C@@H](C)C=C2C=C[C@H](C)[C@H](CC[C@@H]3C[C@@H](O)CC(=O)O3)[C@H]21 | inactive |
| CC(C)(C)[C@@H](O)[C@@H](Cc1ccc(Cl)cc1)n1cncn1 | inactive |
| CN(C)CCOCCN(C)C | inactive |
| CC1CCC(C(C)C)C(O)C1 (stereo not given) | inactive |
| CCCCCCCCC/C=C/CC1CC(=O)OC1=O (stereo not given) | inactive |
| O=C(O)CCCCCCCCCCC(=O)O | inactive |

| Compound | outcome |
| --- | --- |
| CCCCCCCCCCCCCCCO | inactive |
| Oc1cccc2ccccc12 | inactive |
| CN(C)CCCN | inactive |
| Nc1ccccc1[N+](=O)[O-] | inactive |
| CSCCC=O | inactive |
| CC(C)(N)CO | inactive |
| CCCC(C)=O | inactive |
| O=C=NCCCCCCN=C=O | inactive |
| O=C(O)c1cc(C(=O)O)cc(S(=O)(=O)O)c1 | inactive |
| OCC(CO)(CBr)CBr | inactive |
| COc1ccc(Cl)cc1C(=O)NCCc1ccc(S(=O)(=O)NC(=O)NC2CCCCC2)cc1 | inactive |
| CC1CCC2CC1C2(C)C (stereo not given) | inactive |
| CCCCOC(=O)COc1ccc(Cl)cc1Cl | inactive |
| C[Si](O[Si](C)(C)C)O[Si](C)(C)C | inactive |
| CC(=O)CC(=O)Nc1ccccc1 | inactive |
| OCc1cccnc1 | inactive |
| O=C(O)CC(C(=O)O)C(CC(=O)O)C(=O)O (stereo not given) | inactive |
| CCCCC(CC)CO (stereo not given) | inactive |
| CC(O)COCC(C)O (stereo not given) | inactive |
| CC(=O)Nc1ccccc1 | inactive |
